# Screening results deposited in PubChem by National Center for Advancing Translational Sciences (NCATS).
# ELG1 DNA repair: blocks ELG1-dependent DNA repair in HEK293T cells. HEK293T ELG1-luciferase reporter, luminescence, 16 h; DNA damage induced by 5-fluorouridine. Potency, µM (series often up to 46.1 µM), for inactives: top-dose activity change, negative = inhibition, hits mostly inhibitors. 330,000 compounds, 2.3% hits; further: on the % scale 0 is the no-effect control and ±100 the full control effect; nearly all actives have a fitted effect of over 55% in size
#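 5-Fluorouridine DNA damage + compound/DMSO, 2,000 cells/well, 16 h, 37 °C/5% CO2. ONE-Glo, 30 min RT, luminescence. Readout = decrease in reporter signal.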
# SW480 rerep: inducers of DNA re-replication in SW480 colon cancer cells | SW480 DNA re-replication, Hoechst DNA content imaging, 48 h | Potency, µM (titrated, usually from 46.1 µM), without a hit: at the highest dose re-replication activation, most hits filed as activators | 340,000 compounds, 1.8% hits | AID 624297; further: % of control where 0% means no effect; nearly all actives have a fitted effect of over 55% in size
#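 DNA re-replication was detected as more nuclei of elevated Hoechst intensity after 48 hr exposure to compound (23 nL pinned per well of 250 cells).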
# p53 reactivator: mutant p53 re-activation in reporter cells. AID 504706. H1299 p53-A138V BP100-luciferase reporter, luminescence, 24 h. Potency, µM (doses to about 92.2 µM), without a hit: top-dose activity change, positive = activation, hits mostly activators. 320,000 compounds, 0.063% hits; further: % of control where 0% means no effect; nearly all actives have a fitted effect of over 45% in size
#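 p53-null H1299 cells stably carrying temperature-sensitive p53-A138V and a BP100-luciferase reporter were pinned with compounds (4-point, 1:5 series) and held 24 hrs at 37 deg C. Luminescence was read 10 min after detection reagent.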
# ELG1 genotoxic: genotoxicity induction in ELG1-luciferase HEK293T cells; Potency, µM (highest dose often 46 µM), for the others: top-dose activity change, positive = activation, hits mostly activators; HEK293T ELG1-luciferase reporter, luminescence, 16 h; AID 504466; 330,000 compounds, 1.3% hits; further: % of control where 0% means no effect; nearly all actives have a fitted effect of over 60% in size
#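 HEK293T cells expressing luciferase-tagged ELG1 were exposed to compound or DMSO vehicle for 16 hr at 37 °C and 5% CO2. Luciferase activity was then measured with ONE-Glo after 30 min at room temperature.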
# MCF10A rerep: DNA re-replication induction in MCF 10a cells; AID 624296; MCF 10A DNA re-replication, Hoechst nuclear intensity, 48 h; 350,000 compounds, 2.9% hits; Potency, µM (doses to about 46.1 µM), without a hit: at the top dose activity, positive = re-replication, usual class: activators; further: % of control where 0% means no effect; nearly all actives have a fitted effect of over 50% in size
# A-T KAP1 phos: candidate therapy for ataxia-telangiectasia | AID 485349 | 320,000 compounds, 0.19% hits | Potency, µM (series often up to 57.5 µM), for inactives: at the top dose activation, actives largely listed as activators | F2112 A-T fibroblasts, KAP-1 phosphorylation AlphaLISA; neocarzinostatin DNA damage 30 min before lysis; further: % of control where 0% means no effect; nearly all actives have a fitted effect of over 45% in size
#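 hTERT-immortalized A-T patient fibroblasts (F2112), 500 cells/well in OPTI-MEM, 1% FBS, got compounds for 60 min, then NCS for 30 min at 37C. Lysates were then assayed for phospho-KAP-1 by AlphaLISA (anti-pKAP1 donor, anti-KAP1 acceptor beads), 6 hr at 25C.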
# Active calls of the source: *; i = inactive; ? = inconclusive; . = no result given; [ ] = dose if it differs, or a comment. Hits are enriched below; roughly 7.1% of the tested compounds scored in any of these assays. The call rests on the fitted dose curve; in most records, active means well fitted curve in the direction sought with a large enough effect; inconclusive means small, poorly fitted or top-dose-only effect, or another doubt; inactive means no such curve, though single readings can be large; an effect the other way counts as inactive or inconclusive. Potency means the concentration at half of the fitted maximal effect.
SMILES,ELG1 DNA repair,SW480 rerep,p53 reactivator,ELG1 genotoxic,MCF10A rerep,A-T KAP1 phos
O=C1N[C@@H](c2ccccc2)COC(=O)[C@H](Cc2ccc(F)cc2)CC/C=C/C[C@H]1CC(=O)N(CCO)Cc1ccccc1,?,?,14%,-15%,3%,9%
COc1ccc(-n2c3c(c(=O)[nH]c2=O)C(C(F)(F)F)(C(F)(F)F)N=C(CC(C)C)N3)cc1,2%,-4%,-3%,6%,-1%,1%
COc1ccccc1-c1noc(-c2ccco2)n1,?,-4%,?,6.5µM*,0%,-3%
O=C(C1CCC(CNS(=O)(=O)c2cccs2)CC1)N1CCN(c2ccc(F)cc2)CC1 (stereo not given),9.2µM*,26%,-4%,-11%,16µM*,-2%
Cc1ccc(-c2nn3c(C)nnc3c3ccccc23)cc1S(=O)(=O)NC(C)(C)CO,?,0%,-8%,21µM*,11µM*,2%
COc1ccccc1N(Cc1ccccc1)S(=O)(=O)c1cc(C(=O)O)ccc1Cl,-5%,2%,-3%,0%,18µM*,0%
CC(CCc1ccc(O)cc1)NCCC(c1ccccc1)c1ccccc1 (stereo not given),-18%,?,-22%,-3%,8%,-1%
O=C1CSC(=S)N1c1cccnc1,4%,?,0%,3%,?,12%
C=CCC[C@@H](Cc1ccc(F)cc1)C(=O)OC[C@H](Cc1c[nH]c2ccccc12)NC(=O)[C@@H](CC=C)CC(=O)N[C@H](CO)Cc1ccccc1,?,3.7µM*,9%,2%,21%,3%
c1cc2c3c(cccc3c1)C(N1CCCCCC1)=N2,6%,-1%,1%,2%,-8%,21%
COc1ccc(CC(C)N2CCN(Cc3ccccc3)CC2)cc1OC (stereo not given),2%,0%,.,0%,1%,-11%
CC(=O)c1cccc(Nc2ncnc3ccc(Br)cc23)c1,18µM*,?,-5%,0%,?,6%
Cc1ccc(NC(=O)NCC2CC2(Cl)Cl)cc1 (stereo not given),?,3%,?,?,-1%,4%
c1ccc2[nH]ccc2c1,.,-4%,.,.,-4%,.
COc1ccc(C(=O)NNC(=O)c2ccccn2)cc1,?,9%,-26%,0.15µM*,3%,13%
O=C1CCC/C1=C\c1ccccc1,11%,-1%,-1%,1%,-1%,1%
COc1cc(C(=O)N/N=C(\Cc2ncc[nH]2)c2ccccc2)cc(OC)c1OC,?,?,?,10%,18µM*,-5%
COc1cc2c(-c3ccc(O)cc3)nc3c(c(C)nn3-c3ccccc3)c2cc1OC,9.2µM*,?,-7%,2%,15µM*,-6%
COc1cc(C(=O)NC(=S)Nc2ccccc2[N+](=O)[O-])cc(OC)c1OC,6.5µM*,-15%,-2%,0%,24%,0%
CNc1nc(SCc2ccc(C)cc2)nc2c1CCCC2,6%,-1%,0%,0%,15µM*,11%
Cc1ccc(S(=O)(=O)N(CC(=O)NCC2CCCO2)Cc2cccc(C)c2)cc1 (stereo not given),-1%,0%,-7%,-4%,1%,7%
CSc1ccc(CN(C)C(=O)COc2ccc(C(=O)c3ccccc3)cc2)cc1,-9%,?,9%,2%,13µM*,3%
Cc1ccc(-c2nc(-c3ccccc3)no2)c(Cl)c1,?,3%,14%,0.26µM*,14%,26%
Cc1cc(OCC(=O)NNC(=O)c2cccnc2)cc(C)c1Cl,?,?,4%,3%,8%,6%
COc1cc(/C=C2\CCCc3c2nc2ccccc2c3C(=O)O)cc(OC)c1O,10%,26µM*,1%,2%,-2%,2%
SMILES,ELG1 DNA repair,SW480 rerep,p53 reactivator,ELG1 genotoxic,MCF10A rerep,A-T KAP1 phos
Fc1ccc(-c2nc3n(n2)Cc2ccccc2-3)cc1,?,1%,?,0.41µM*,14%,3%
CN(C)c1ccc(/C=N/N(CCC(=O)NC(C)(C)C)C2=NS(=O)(=O)c3ccccc32)cc1,?,18µM*,0%,1%,18µM*,-9%
Cc1cccn2c(=O)c3cc(C(=O)NC(C)c4ccccc4)c(=N)n(CCCn4ccnc4)c3nc12 (stereo not given),-6%,16µM*,-4%,-1%,21µM*,-4%
Cc1ccc(C)c(OCCn2cc(/C=C(\C#N)C(=O)NCC3CCCO3)c3ccccc32)c1 (stereo not given),16µM*,?,-8%,-8%,16µM*,2%
Cc1ccc(OCCN2CCN(C(=O)CCC(=O)Nc3nnc(CC(C)C)s3)CC2)cc1,2.6µM*,-1%,11%,-2%,?,-1%
O=C(OCCSCCOC(=O)C1CC=CCC1)C1CC=CCC1 (stereo not given),.,2%,.,.,-2%,.
Cc1cc(C(F)(F)F)nc(SCCN2CCCCC2)c1C#N,-6%,1%,.,-2%,5%,8%
CC(=O)[O][Al][O]C(C)=O,.,i,.,.,1%,.
C[C@@H]1CC2[C@@H]3C[C@H](F)C4=CC(=O)C(Cl)=C[C@]4(C)[C@@]3(F)[C@H](O)C[C@]2(C)[C@@]1(O)C(=O)CO (stereo not given in full),.,-2%,.,.,26%,.
COc1ccc(CN2C(=NC(=O)C3CCCO3)SC3CS(=O)(=O)CC32)cc1OC (stereo not given),6%,8%,14%,-1%,2%,-4%
Cc1ccc(C(=O)N2CCCC(CCC(=O)N3CCN(c4ccccn4)CC3)C2)cc1C (stereo not given),12µM*,-1%,-1%,-8%,2%,6%
Cc1cc(C)c2cccc(NC(=S)NC(=O)c3ccccc3)c2n1,?,4.1µM*,-2%,2%,19%,-1%
Cc1cccc(NC(=O)CSc2nc3ccccc3nc2N2CCCC2)c1,?,25%,.,0%,21µM*,2%
CC(=O)C1=C(C)NC(SCC(=O)c2ccc(F)cc2)=C(C#N)C1c1ccco1 (stereo not given),?,-2%,-10%,16%,-5%,8%
CC(N)C(=O)NCC(=O)NC1CSSCC(C(=O)O)NC(=O)C(CO)NC(=O)C(C(C)O)NC(=O)C(Cc2ccccc2)NC(=O)C(C(C)O)NC(=O)C(CCCCN)NC(=O)C(Cc2c[nH]c3ccccc23)NC(=O)C(Cc2ccccc2)NC(=O)C(Cc2ccccc2)NC(=O)C(CC(N)=O)NC(=O)C(CCCCN)NC1=O (stereo not given),.,2%,.,.,6%,.
CCCNC(=S)N1CCN(c2nc(C)nc3sc4c(c23)CCCC4)CC1,?,-7%,-2%,-13%,?,4%
NC(=S)Nc1cccc2cc3ccccc3cc12,3%,12µM*,?,-4%,?,-4%
CCCc1cc(=O)oc2cc(C)cc(OCC(=O)N3CCC(C(=O)O)CC3)c12,1%,?,7%,2%,22%,9%
